± gives the standard deviation of the averaged measurements.
Experiments:
Test in all cases: promoter activity interaction Z-score (Lux/OD deviation from empty-vector control); higher = stronger promoter induction by the compound
[1] = tested on: E. coli BW25113 acrABp lux reporter
Outline: (§1)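 Wild-type E. coli BW25113 and three single-gene deletion strains, each carrying a low-copy luxCDABE promoter reporter, were grown at 37°C in 40 µl LB Lennox per well of a 384-well plate. Every compound was applied at four 1:2 dilutions in biological duplicates, and OD600 and luminescence were read every 30 min for 12 h. Integration covered 0–8 h for wild type and 1–9 h for deletion strains, and wells under 10% of the median growth value were removed. Scores are Z-transformed residuals of growth-normalised luminescence fitted against a control.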

[2] = tested on: E. coli BW25113 micFp lux reporter
Outline: as §1

[3] = tested on: E. coli BW25113 ompFp lux reporter
Outline: as §1

[4] = tested on: E. coli BW25113 robp lux reporter
Outline: as §1

[5] = tested on: E. coli BW25113 soxSp lux reporter
Outline: as §1

[6] = tested on: E. coli BW25113 tolCp lux reporter
Outline: as §1

[7] = 19.7 µg/ml, genetic background: wild type
[8] = 19.7 µg/ml, genetic background: ΔmarA
[9] = 19.7 µg/ml, genetic background: Δrob
[10] = 19.7 µg/ml, genetic background: ΔsoxS
[11] = 39.3 µg/ml, genetic background: wild type
[12] = 39.3 µg/ml, genetic background: ΔmarA
[13] = 39.3 µg/ml, genetic background: Δrob
[14] = 39.3 µg/ml, genetic background: ΔsoxS
[15] = 78.6 µg/ml, genetic background: wild type
[16] = 78.6 µg/ml, genetic background: ΔmarA
[17] = 78.6 µg/ml, genetic background: Δrob
[18] = 78.6 µg/ml, genetic background: ΔsoxS
[19] = 157.2 µg/ml, genetic background: wild type
[20] = 157.2 µg/ml, genetic background: ΔmarA
[21] = 157.2 µg/ml, genetic background: Δrob
[22] = 157.2 µg/ml, genetic background: ΔsoxS

CC(=O)[C@H]1CC[C@H]2[C@@H]3CCC4=CC(=O)CC[C@]4(C)[C@H]3CC[C@]12C [Progesterone]
promoter activity interaction Z-score [1, 7]: -0.247 ± 0.13 | promoter activity interaction Z-score [1, 8]: -0.405 ± 0.19 | promoter activity interaction Z-score [1, 9]: -0.0328 ± 0.098 | promoter activity interaction Z-score [1, 10]: -0.282 ± 0.25 | promoter activity interaction Z-score [1, 11]: -0.262 ± 0.14 | promoter activity interaction Z-score [1, 12]: -0.838 ± 0.1 | promoter activity interaction Z-score [1, 13]: -0.217 ± 0.17 | promoter activity interaction Z-score [1, 14]: -0.38 ± 0.34 | promoter activity interaction Z-score [1, 15]: 0.00448 ± 0.24 | promoter activity interaction Z-score [1, 16]: -0.886 ± 0.13 | promoter activity interaction Z-score [1, 17]: -0.151 ± 0.044 | promoter activity interaction Z-score [1, 18]: -0.0393 ± 0.056 | promoter activity interaction Z-score [1, 19]: -0.214 ± 0.34 | promoter activity interaction Z-score [1, 20]: 0.269 ± 0.11 | promoter activity interaction Z-score [1, 21]: 0.191 ± 0.14 | promoter activity interaction Z-score [1, 22]: -0.315 ± 1 | promoter activity interaction Z-score [2, 7]: -0.103 ± 0.25 | promoter activity interaction Z-score [2, 8]: 0.119 ± 0.028 | promoter activity interaction Z-score [2, 9]: 0.0776 ± 0.12 | promoter activity interaction Z-score [2, 10]: 0.434 ± 0.5 | promoter activity interaction Z-score [2, 11]: -0.0976 ± 0.35 | promoter activity interaction Z-score [2, 12]: 0.123 ± 0.056 | promoter activity interaction Z-score [2, 13]: 0.0868 ± 0.01 | promoter activity interaction Z-score [2, 14]: 0.176 ± 0.29 | promoter activity interaction Z-score [2, 15]: -0.119 ± 0.33 | promoter activity interaction Z-score [2, 16]: 0.21 ± 0.0092 | promoter activity interaction Z-score [2, 17]: -0.0152 ± 0.13 | promoter activity interaction Z-score [2, 18]: 0.432 ± 0.42 | promoter activity interaction Z-score [2, 19]: -0.0937 ± 0.11 | promoter activity interaction Z-score [2, 20]: 0.211 ± 0.14 | promoter activity interaction Z-score [2, 21]: -0.0152 ± 0.04 | promoter activity interaction Z-score [2, 22]: 0.0431 ± 0.32 | promoter activity interaction Z-score [3, 7]: -0.534 ± 0.033 | promoter activity interaction Z-score [3, 8]: -0.169 ± 0.36 | promoter activity interaction Z-score [3, 9]: -0.0375 ± 0.16 | promoter activity interaction Z-score [3, 10]: -0.19 ± 0.42 | promoter activity interaction Z-score [3, 11]: -0.381 ± 0.1 | promoter activity interaction Z-score [3, 12]: -0.611 ± 0.036 | promoter activity interaction Z-score [3, 13]: 0.0341 ± 0.39 | promoter activity interaction Z-score [3, 14]: -0.905 ± 0.22 | promoter activity interaction Z-score [3, 15]: -0.604 ± 0.2 | promoter activity interaction Z-score [3, 16]: -0.705 ± 0.19 | promoter activity interaction Z-score [3, 17]: -0.397 ± 0.063 | promoter activity interaction Z-score [3, 18]: -0.681 ± 0.46 | promoter activity interaction Z-score [3, 19]: -0.672 ± 0.32 | promoter activity interaction Z-score [3, 20]: -0.651 ± 0.19 | promoter activity interaction Z-score [3, 21]: -1.43 ± 0.17 | promoter activity interaction Z-score [3, 22]: -1.51 ± 0.4 | promoter activity interaction Z-score [4, 7]: 0.215 ± 0.46 | promoter activity interaction Z-score [4, 8]: -0.134 ± 0.11 | promoter activity interaction Z-score [4, 9]: 0.137 ± 0.78 | promoter activity interaction Z-score [4, 10]: 0.0784 ± 0.35 | promoter activity interaction Z-score [4, 11]: -0.384 ± 0.091 | promoter activity interaction Z-score [4, 12]: -0.498 ± 0.18 | promoter activity interaction Z-score [4, 13]: -0.00268 ± 0.38 | promoter activity interaction Z-score [4, 14]: -0.408 ± 1.2 | promoter activity interaction Z-score [4, 15]: 0.0849 ± 0.14 | promoter activity interaction Z-score [4, 16]: -0.366 ± 0.29 | promoter activity interaction Z-score [4, 17]: -0.234 ± 0.65 | promoter activity interaction Z-score [4, 18]: -0.171 ± 0.34 | promoter activity interaction Z-score [4, 19]: -0.26 ± 0.16 | promoter activity interaction Z-score [4, 20]: -0.185 ± 0.13 | promoter activity interaction Z-score [4, 21]: -0.798 ± 0.68 | promoter activity interaction Z-score [4, 22]: -1.05 ± 0.11 | promoter activity interaction Z-score [5, 7]: -0.199 ± 0.29 | promoter activity interaction Z-score [5, 8]: -0.22 ± 0.01 | promoter activity interaction Z-score [5, 9]: 0.0249 ± 0.041 | promoter activity interaction Z-score [5, 10]: -0.00845 ± 0.063 | promoter activity interaction Z-score [5, 11]: -0.25 ± 0.099 | promoter activity interaction Z-score [5, 12]: -0.192 ± 0.018 | promoter activity interaction Z-score [5, 13]: -0.155 ± 0.04 | promoter activity interaction Z-score [5, 14]: -0.315 ± 0.23 | promoter activity interaction Z-score [5, 15]: -0.226 ± 0.1 | promoter activity interaction Z-score [5, 16]: -0.147 ± 0.072 | promoter activity interaction Z-score [5, 17]: -0.0586 ± 0.098 | promoter activity interaction Z-score [5, 18]: -0.236 ± 0.25 | promoter activity interaction Z-score [5, 19]: -0.226 ± 0.079 | promoter activity interaction Z-score [5, 20]: -0.186 ± 0.028 | promoter activity interaction Z-score [5, 21]: -0.48 ± 0.037 | promoter activity interaction Z-score [5, 22]: -0.776 ± 0.47 | promoter activity interaction Z-score [6, 7]: -0.462 ± 1.4 | promoter activity interaction Z-score [6, 8]: 0.741 ± 0.62 | promoter activity interaction Z-score [6, 9]: -0.127 ± 0.85 | promoter activity interaction Z-score [6, 10]: -0.377 ± 0.42 | promoter activity interaction Z-score [6, 11]: 0.606 ± 1 | promoter activity interaction Z-score [6, 12]: 0.0914 ± 0.43 | promoter activity interaction Z-score [6, 13]: 0.494 ± 1 | promoter activity interaction Z-score [6, 14]: -1.65 ± 1.1 | promoter activity interaction Z-score [6, 15]: -0.308 ± 0.37 | promoter activity interaction Z-score [6, 16]: 0.451 ± 1.3 | promoter activity interaction Z-score [6, 17]: 0.161 ± 0.71 | promoter activity interaction Z-score [6, 18]: 0.0688 ± 1.3 | promoter activity interaction Z-score [6, 19]: -0.227 ± 0.23 | promoter activity interaction Z-score [6, 20]: 0.167 ± 0.12 | promoter activity interaction Z-score [6, 21]: -0.116 ± 0.74 | promoter activity interaction Z-score [6, 22]: 0.764 ± 1
